The values below come from PubChem BioAssay AID602438 (Sanford-Burnham Center for Chemical Genomics, 2012).

In general, inhibition refers to the drop in the measured response relative to a control, in per cent.

The structures appear in SMILES notation. About 3,100 (0.86%) of roughly 360,000 compounds were called active. The list comes from a sample in which actives are over-represented; it also holds similar structures and randomly drawn compounds. Unmarked numbers belong to inactive results.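 The calls were made as follows: active = inhibition or corrected inhibition above about 18%, plus a signal ratio from 0.5 to 1.5 (limit read from the data, passing the limit was not always enough); inactive = the rest.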

Neuropilin-1 (Homo sapiens), sequence (O14786 whole entry, looked up): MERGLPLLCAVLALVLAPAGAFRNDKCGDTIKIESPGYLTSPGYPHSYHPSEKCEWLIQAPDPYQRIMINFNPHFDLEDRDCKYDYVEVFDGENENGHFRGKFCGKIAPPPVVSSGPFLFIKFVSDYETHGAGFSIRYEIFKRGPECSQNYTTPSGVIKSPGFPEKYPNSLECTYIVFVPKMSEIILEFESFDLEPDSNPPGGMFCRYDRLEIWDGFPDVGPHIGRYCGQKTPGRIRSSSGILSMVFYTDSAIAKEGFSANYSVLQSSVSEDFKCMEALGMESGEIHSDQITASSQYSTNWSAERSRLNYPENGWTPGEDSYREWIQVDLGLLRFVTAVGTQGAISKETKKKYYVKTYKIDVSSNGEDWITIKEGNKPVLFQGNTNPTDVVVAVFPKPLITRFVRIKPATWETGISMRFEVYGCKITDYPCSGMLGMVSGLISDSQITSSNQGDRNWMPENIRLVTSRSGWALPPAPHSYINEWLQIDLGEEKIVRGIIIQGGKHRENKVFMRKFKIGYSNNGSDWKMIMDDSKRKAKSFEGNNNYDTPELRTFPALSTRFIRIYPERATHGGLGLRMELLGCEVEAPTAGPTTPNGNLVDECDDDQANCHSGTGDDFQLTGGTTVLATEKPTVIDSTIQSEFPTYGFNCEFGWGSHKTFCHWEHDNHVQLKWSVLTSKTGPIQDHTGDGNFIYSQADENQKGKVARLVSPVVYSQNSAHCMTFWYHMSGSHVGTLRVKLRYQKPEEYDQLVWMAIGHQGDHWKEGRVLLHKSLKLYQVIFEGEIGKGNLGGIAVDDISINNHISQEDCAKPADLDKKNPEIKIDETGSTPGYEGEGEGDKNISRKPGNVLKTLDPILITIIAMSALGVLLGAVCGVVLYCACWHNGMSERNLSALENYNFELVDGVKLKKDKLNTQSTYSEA

The assay addresses Neuropilin-1 (Homo sapiens) (UniProt O14786). Nature of the assay: modulators of CendR peptide binding to NRP-1, primary screen, biochemical, fluorescence polarization, uHTS (AID 602438). The following applies: FAM-RPARPAR peptide binding to NRP-1, fluorescence polarization; at 25 µM; stronger effect = higher value. (Polarisation of emitted light reports the rotation of a fluorescent probe.)
For `CN(C)C(=S)N=c1ssc(=S)n1Cc1ccco1`, the inhibition was -2.5%.
As to `O=C(c1ccc(F)cc1)n1c(=S)nc2ccccn21`, the inhibition was -0.8%.
Turning to `CCc1ccc(-c2nc(SCC(=O)NC3CCCC3)n[nH]2)cc1`, the inhibition is -8.8%.
Next, `Cc1cc(=O)[nH]c(SCc2ccc(Cl)cc2)n1`: 21.5%.
For `CC1CC(C)CN(S(=O)(=O)c2ccc(C(=O)NN3CCOCC3)cc2)C1` (stereo unspecified), the inhibition was -2.9%.
Turning to `COc1cc2c(=O)n(C)c3ccccc3c2cc1OC`, the inhibition is 0%.
For `Cc1noc(C)c1CSc1nnc2ccc3ccccc3n12`, the inhibition was 10.5%.
As for `COc1ccc(N2CCN(C(=O)[C@@H](NC(=O)c3cc(OC)cc(OC)c3)C(C)C)CC2)cc1`, the inhibition was 4%.
Next, `O=C(Cc1ccccc1)Nc1cccc(C(=O)N/N=C/c2ccco2)c1`: -32.3%; `CCOC(=O)CN1CC23C=CC(O2)C(C(=O)Nc2ccc(F)cc2)C3C1=O` (stereo unspecified): -3.4%; `O=C(CCNC(=O)C1CCN(S(=O)(=O)c2ccccc2)CC1)NC1CC1`: -0.4%.
As for `CCOC(=O)[C@]12CCC=C1N(Cc1ccccc1)C(=O)[C@H](CC(=O)N1CCCC1)C2`, the inhibition was -23.1%.
Under `C=C(C)C1CC=C(C)/C(=N/NC(=O)CCCNc2cccc(C)c2)C1` (stereo unspecified) stands 1.4%.
Take `Cc1ccc(S(=O)(=O)C2C(=O)NC3(C)CC2c2ccccc2O3)cc1` (stereo unspecified): the inhibition was -9.3%.
For the compound `COc1ccccc1NC(=S)N1CCC(NC(=O)C23CC4CC(CC(C4)C2)C3)CC1`, the inhibition was -1.5%.
Next, `Cc1cc(N=CC2=C(O)CCCC2=O)no1`: 10.1%; `O=C(CSc1nnc(-c2cccnc2)n1Cc1ccco1)c1ccc(Cl)c(Cl)c1`: -25.2%.
Next, `CCOC(=O)N1CCN(C(=O)Cc2ccc(-n3c(=S)[nH]c4ccccc4c3=O)cc2)CC1`: 2.6%.
Next, `Cc1ccc(C(=O)NC(C)C(c2cccs2)N2CCOCC2)cc1C` (stereo unspecified): -2%.
As for `COc1ccc(Cl)cc1NC(=O)C(C)N1CCc2ccccc21` (stereo unspecified), the inhibition is 23.1% (active).
Under `COc1ccc(Cl)cc1S(=O)(=O)N1CCC(O)(c2ccc(Cl)cc2)CC1` stands 3%; under `Cc1ccc(S(=O)(=O)N(CC(O)CN2CCCCC2)c2cccc([N+](=O)[O-])c2)cc1` (stereo unspecified), -0.8%.
Under `Cc1cc(/C=N/NC(=O)CC2(C)OCCO2)c(C)n1-c1ccc(Cl)c(Cl)c1` stands -7.8%.
Turning to `Cc1cc(Cl)c2oc(C(=O)N(C)C(C)c3ccccn3)c(C)c2c1` (stereo unspecified), the inhibition is 9.3%.
Under `CCOC(=O)c1c(C)nn(-c2ncccc2NC(=O)CCC(=O)O)c1C` stands 21.7%.
Next, `O=C1c2ccccc2C(=O)C1c1ccccc1`: -13.9%; `Cc1ccc(S(=O)(=O)NNC(=O)/C=C/c2cccc(F)c2)cc1`: 20.7% (active); `CO[C@@H]1CN(C)C(=O)c2cc(NC(=O)Nc3cc(F)ccc3F)ccc2OC[C@H](C)N(C(=O)c2ccccn2)C[C@@H]1C`: 2.7%.
For the compound `C[n+]1ccc(C(=O)NCc2ccccc2)cc1`, the inhibition was 8.4%.
Turning to `COc1ccccc1N1CCN(C(=O)c2cc(=O)c3cc(C)cc(C)c3o2)CC1`, the inhibition was 14.6%.
As to `Cc1cc(Cl)c2oc(C(=O)NC(C)c3ccncn3)c(C)c2c1` (stereo unspecified), the inhibition was 1.3%.
Under `CCOc1cc(/C=N/NC(=O)c2ccncc2)cc(Br)c1O` stands 2.3%.
As to `CCCc1ccc(S(=O)(=O)N2CCN(C(=O)c3cc(C)on3)CC2)cc1`, the inhibition is 1.7%.
For `O=C(C[C@H]1CC[C@H]2[C@@H](COC[C@H](O)CN2C(=O)c2ccccn2)O1)N1CCN(c2ccccc2)CC1`, the inhibition was 2.2%.
`CC(=O)/C(=N\Nc1ccc(Cl)cc1Cl)Sc1cccc2cccnc12`: the inhibition is 61.1% (active).
Under `O=C1Nc2ccccc2-n2nnnc2C1N1CCN(c2cccc(C(F)(F)F)n2)CC1` (stereo unspecified) stands 3.4%; under `COC(=O)CCCC1=CC2=C(c3ccccc3)C(=O)C(C)(OC(=O)C3CCCC3)C(=O)C2=CN1c1ccc(OC)cc1` (stereo unspecified), -6.8%; under `COc1ccc(N(CC(=O)NCCSCc2cccc(Cl)c2)S(C)(=O)=O)cc1`, -7.7%.
Next, `COc1nc(-c2ccc(Cl)cc2)ccc1-c1noc(-c2cccs2)n1`: 49.1% (active).
`CCCCCCCCCCOC(=O)C[N+](C)(C)CC1CCCCC1O` (stereo unspecified): the inhibition is 18.2%.
Turning to `CCOc1ccc2c(c1)C(c1ccc(C)cc1)=NNC(c1ccc(C)cc1)=N2`, the inhibition is 5.9%.
Under `O=C(c1ccccc1)c1cccn1CC(=O)N1CCN(c2ccc(F)cc2)CC1` stands -4.3%; under `COc1ccc(Cl)cc1NC(=O)CN(C)C(=O)CCCc1c[nH]c2ccccc12`, 7.5%; under `O=C1CCN(CCCc2ccccc2)CCN1CCO`, 5.5%.
For the compound `Cc1n[nH]c(C)c1S(=O)(=O)N1CCCC(C(=O)NCC2COc3ccccc3O2)C1` (stereo unspecified), the inhibition is 6.3%.
With `CC1=NN(C(=O)c2ccc(Br)cc2)C(O)(c2ccccc2)C1` (stereo unspecified), the inhibition is -3%.
Under `O=S(=O)(c1ccccc1)c1nc(-c2ccccc2)oc1NCCCN1CCOCC1` stands 28.7% (active); under `CCCCC(=O)N(C)c1c(CC)nc2c(OCc3ccc(S(C)(=O)=O)cc3)cccn12`, 1.6%.
As for `COC(=O)[C@@]1(Cc2ccc(F)cc2)[C@H]2c3cc(C(=O)N4CCCC4)n(C[C@H](O)CO)c3C[C@H]2CN1C(=O)c1ccccc1`, the inhibition was -11.6%.
Next, `Cc1ccc(C)c(NC(=O)C(c2ccccc2)N2CCN(CC(=O)NC3CC3)CC2)c1` (stereo unspecified): -1.3%; `CCOC(=O)Cc1ncccc1C(=O)Nc1ccc(OC(F)(F)F)cc1`: 29.7% (active).
Turning to `O=C(Cc1ccc(S(=O)(=O)N2CCOCC2)s1)N1CCN(c2ccc(C(F)(F)F)cc2[N+](=O)[O-])CC1`, the inhibition was 27.6% (active).
Under `O=C(C1CCCO1)N(c1ccc(F)cc1)C1C=CS(=O)(=O)C1` (stereo unspecified) stands -10.6%; under `Cc1cccc(C)c1NC(=O)C(c1cccc(F)c1)N1CCN(C)CC1` (stereo unspecified), 1.1%.
`O=C(NCc1ccccc1Cl)C1CCN(c2ncnc3c2nc2n3CCCCC2)CC1`: the inhibition was 13.7%.
Under `C/C=C/C(=O)Nc1ccc(N2CCN(c3ccc(C(F)(F)F)cn3)CC2)nc1` stands 6.8%.
Next, `COC(=O)Cc1nc2c(N)nc(N)nc2[nH]c1=O`: 26.3% (active); `CCOC(=O)N1CCN(C(=O)C(C)NC(=O)c2ccco2)CC1` (stereo unspecified): 5.9%.
Consider `CCCCNC(=O)C1(O)c2ccccc2NC(=O)N1c1ccc(Cl)cc1` (stereo unspecified), for which the inhibition is 3.9%.
Next, `CCNC(=O)N(CC)C[C@H]1N[C@@](CC)(C(=O)OC)[C@H]2C(=O)N(Cc3ccccc3)C(=O)[C@@H]12`: -9.5%; `CCN(C[C@H]1N[C@@](CC)(C(=O)OC)[C@H]2C(=O)N(C)C(=O)[C@@H]12)C(=O)Nc1ccc(F)cc1`: 33.4% (active); `CC(=O)NC(Cc1ccc(F)cc1)C(=O)O` (stereo unspecified): -13.6%.
Under `CCC(C)(C)NC(=O)c1cc([N+](=O)[O-])ccc1N1CCCCC1` stands 8.9%; under `Cc1cc(C(=O)COc2ccccc2[N+](=O)[O-])c(C)n1-c1cccc(S(=O)(=O)N2CCOCC2)c1`, -14.8%.
As for `NC(=O)COc1ccccc1C(=O)NC12CC3CC(CC(C3)C1)C2`, the inhibition is -2.6%.
In the case of `CCN(CC)C(=O)CSC(Nc1cccc(F)c1)=C(C#N)C#N`, the inhibition is -180%.
Next, `O=C(COc1ccc(/C=N/NS(=O)(=O)c2ccccc2)cc1)NCCc1ccccc1`: 31.8% (active); `CCOC(=O)C1(Cc2ccccc2C)CCCN(C(=O)CN2C(=O)CSC2=O)C1` (stereo unspecified): 5.9%.
Next, `O=C(O)C1CCCN(CCC=C(c2ccccc2)c2ccccc2)C1` (stereo unspecified): 1.9%.
Next, `O=C(OCC(=O)N1CCN(c2ccccc2)CC1)c1ccc([N+](=O)[O-])s1`: -3.7%.
On to `COC(=O)c1c(C)[nH]c(C(=O)/C=C/c2ccc(Cl)cc2)c1C`, for which the inhibition is 41% (active).
Under `COC(=O)Nc1ncc(CN2CCCCC2)s1` stands 6.1%.
As for `CC(C)C1Cc2[nH][nH]c(=O)c2C(c2ccc(Cl)cc2)O1` (stereo unspecified), the inhibition was -4.6%.
Under `Cc1c(CCO)c(=O)n(-c2ccccc2)n1S(=O)(=O)c1ccc(F)cc1` stands -66%.
On to `Cc1ccc(OCCNC(=O)CCNS(=O)(=O)c2ccc(Br)cc2)cc1`, for which the inhibition was 4.5%.
Under `CCN(Cc1ccccc1)S(=O)(=O)c1cc(C(=O)O)ccc1OC` stands 13.4%; under `CN(C)C(=O)COC(=O)c1cccc(S(=O)(=O)N2CC3(C)CC2CC(C)(C)C3)c1` (stereo unspecified), 9.7%.
Under `Cc1sc(NC(=O)C2C3CCC(O3)C2C(=O)O)c(C(=O)OC(C)C)c1-c1ccc(Cl)cc1` (stereo unspecified) stands 21% (active); under `COC(=O)c1ccc(C(=O)Nc2cc(Cl)ccc2Cl)cc1NC(=O)c1ccccc1C`, -6%.
Regarding `Cc1nn2cc(-c3ccc(Cl)cc3)cnc2c1Br`, the inhibition is 4%.
On to `COc1ccc(S(=O)(=O)/N=C2\C=C(NS(=O)(=O)c3ccccc3)C(=O)c3ccccc32)cc1`, for which the inhibition was 41.6% (active).
As to `O=C(O)c1ccc(COc2c(F)c(F)cc(F)c2F)o1`, the inhibition was 45.5% (active).
Take `CC1(C(=O)Nc2ccc3c(c2)OCCO3)CN(S(C)(=O)=O)CC(=O)N1Cc1cccc(F)c1` (stereo unspecified): the inhibition is -4.8%.
As for `CCOC(=O)CCC(NC(=O)c1ccc(CNc2nc3cc(C(F)(F)F)ccc3nc2C(=O)OCC)cc1)C(=O)OCC` (stereo unspecified), the inhibition was -1.5%.
Next, `CC1CC(C)CN(c2ccc(S(=O)(=O)N3CCOCC3)cc2)C1` (stereo unspecified): 22.3% (active); `CCN(CC)C(=O)N1CCN(C(=O)c2ccc(C)cn2)CC1`: 0.3%; `CCCC(=O)NC(Nc1ccccc1OC)C(Cl)(Cl)Cl` (stereo unspecified): -6.4%.
Turning to `CC1CCC(NC(=O)CN(C)S(=O)(=O)c2ccc3c(c2)c(=O)n(C)c(=O)n3C)CC1` (stereo unspecified), the inhibition is 25.4% (active).
Next, `O=C(CCl)NNc1cccc(Cl)n1`: 5.6%.
Consider `CN(C)S(=O)(=O)Oc1ccccc1C(=O)Nc1ccccc1Cl`, for which the inhibition is 50.6% (active).
As for `CCCc1nnc(NC(=O)CCC(=O)NC2CC2)s1`, the inhibition is -3.9%.
Under `COc1ccc(C(=O)NCc2ccc(Cl)cc2)cc1S(=O)(=O)N1CCCC1` stands 4.6%; under `O=C(O)c1ccccc1N=N/C(=N/Nc1cc(S(=O)(=O)O)ccc1O)c1ccccc1`, 41.5% (active).
Next, `O=C(NCc1ccco1)c1ccc(NS(=O)(=O)c2cccc([N+](=O)[O-])c2)cc1`: 6.8%; `O=C(O)CCCN1C(=O)C2C3c4ccccc4C(c4ccccc43)[C@@H]2C1=O` (stereo partly specified): -2%.
Under `COc1ccc(C(=O)N2CC3(C)CC2CC(C)(C)C3)cc1OC` (stereo unspecified) stands 33.3% (active).
